PubChem BioAssay (NCATS)
Several values for one entry are separate records, joined by “and”; a condition that tells them apart may be missing. Equal entries are not always repeated. Records with an inconclusive call do not appear. Activity calls are given as the source filed them. Unless noted, calls come from the whole dose curve; as a rule, active = well fitted curve in the direction sought with a large enough effect; inconclusive = small, poorly fitted or top-dose-only effect, or another doubt; inactive = no such curve, though single readings can be large; an effect the other way counts as inactive or inconclusive.

What was measured:
[1] = target: Vitamin D3 receptor (Homo sapiens) (UniProt P11473); assay: qHTS assay for small molecule agonists of vitamin D receptor signaling (AID 588543; calls by dose curve;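 note: 0% = DMSO basal and 100% = reference agonist control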)
In short: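 qHTS in agonist mode: compound titrations stimulate a VDR-driven β-lactamase reporter in HEK293T cells over 16 h at 37 °C. Response normalized to 50 nM 1α,25-dihydroxyvitamin D3 = 100%, DMSO = 0%; Hill fitting gives EC50 and maximal response.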

[2] = target: Thyroid hormone receptor beta (Homo sapiens) (UniProt P10828); assay: qHTS assay for small molecule agonists of thyroid hormone receptor beta signaling (AID 588545; calls by dose curve)
In short: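 HEK 293 TR-UAS-bla; agonist mode; 18 hrs, 37 C; CCF4, ex 405/em 460 and 530 nm; norm. T3 10 nM = 100%, DMSO = 0%; Hill fit → EC50, efficacy.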

[3] = qHTS assay for small molecule antagonists of retinoid X receptor alpha signaling (AID 588546; active = well fitted inhibition curve with a large enough effect in the signal ratio, with a control signal flat, not every such curve was filed as active; the % refers to the signal ratio;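 note: cells stimulated with 9-cis-retinoic acid as agonist; % is set by controls: 0 for no effect and ±100 for the full control effect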); settings: HEK293T RXRa-UAS-bla, beta-lactamase ratio, antagonist mode; measured here: W530 green channel, cytotoxicity proxy
In short: (§1)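 Beta-lactamase reporter inhibition, read as CCF4 fluorescence ratio (ex 405, em 460/530 nm) after 2 h at RT. HEK293T UAS-bla cells, 2500/well, were stimulated with 9-cis-RA at 500 or 100 nM final alongside test compound for 18 h at 37 C.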

[4] = target: Retinoic acid receptor RXR-alpha (Homo sapiens) (UniProt P19793); assay: as above; settings: HEK293T RXRa-UAS-bla, beta-lactamase ratio, antagonist mode
In short: as §1

[5] = target: Thyroid hormone receptor beta (Homo sapiens) (UniProt P10828); assay: qHTS assay for small molecule antagonists of thyroid hormone receptor beta signaling (AID 588547; active = well fitted inhibition curve with a large enough effect in the signal ratio, with a control signal flat, not every such curve was filed as active; the % refers to the signal ratio;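 note: cells stimulated with 0.4 nM T3 agonist during compound exposure; series mostly up to about 77 µM; % is set by controls: 0 for no effect and ±100 for the full control effect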); settings: TR-UAS-bla HEK293, beta-lactamase ratio, antagonist mode, 18 h
In short: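 TR-UAS-bla GripTite HEK293 cells in 2% charcoal/dextran FBS medium were preincubated 4 h at 37 C, given compound (0.59 nM to 92 uM) plus 0.4 nM T3 (final) for 18 h, then CCF4 for 2 h at RT; Hill fit gave IC50.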

[6] = target: Voltage-gated inwardly rectifying potassium channel KCNH2 (Homo sapiens) (UniProt Q12809); assay: qHTS Assay for Small Molecule Inhibitors of the Human hERG Channel Activity (AID 588834);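 note: top concentration of the series differs between compounds; % is set by controls: 0 for no effect and ±100 for the full control effect; lower thallium flux fluorescence means stronger hERG block; nearly all actives have a fitted effect of over 50% in size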
In short: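 Measured: FluxOR fluorescence after thallium stimulation in U2OS cells transduced with hERG by baculovirus. Compounds pre-incubated around 10 min; medium Opti-MEM with 2% FCS. AC50 from Hill equation.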

[7] = qHTS assay for small molecule disruptors of the mitochondrial membrane potential - 1 hr assay (AID 651754; calls by dose curve; note: % is set by controls: 0 for no effect and ±100 for the full control effect; nearly all actives have a fitted effect of over 35% in size)
In short: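 HepG2, 2,000 cells/well, overnight attachment; cpd or DMSO 1 hr, 37C/5% CO2; Mito-MPS dye 30 min, 37C; fluorescence monomer (490/535) and aggregate (540/590).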

[8] = qHTS assay for small molecule disruptors of the mitochondrial membrane potential - 5 hr assay (AID 651755; calls by dose curve; note: % is set by controls: 0 for no effect and ±100 for the full control effect; nearly all actives have a fitted effect of over 40% in size)
In short: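 HepG2 cells, attached overnight at 37C, were exposed to compound or DMSO for 5 hr at 37C, 5% CO2. Mito-MPS dye was then added for 30 min, and fluorescence read at 490/535 nm (monomers) and 540/590 nm (aggregates).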

[9] = target: Tumor necrosis factor (Homo sapiens) (UniProt P01375); assay: qHTS assay to identify small molecules that stimulate Tumor Necrosis Factor-alpha (TNF-alpha) secretion (AID 651757; active = well fitted curve in the direction sought with a large enough effect in the signal ratio; the % refers to the signal ratio; note: 0% is about no effect)
In short: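 Read-out is HTRF, a TR-FRET sandwich of cryptate- and XL665-labeled anti-TNF-alpha antibodies detecting cytokine secreted by THP-1 cells. Cells had been incubated with test compounds at 37 C for 17 hrs beforehand.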

[10] = qHTS assay for environmental chemicals that activate the Aryl hydrocarbon Receptor (AhR) signaling pathway (AID 651777); settings: 1A2-DRE human hepatoma cells, luciferase, 24 h; activation: stronger effect = higher value; note: % of control where 0% means no effect; nearly all actives have a fitted effect of over 15% in size
In short: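 Human hepatoma 1A2-DRE cells stably carrying a DRE/CYP1A2 promoter–luciferase reporter, 1,200 cells/well, exposed to compound 24 hr at 37 C. Luciferase read by One-Glo luminescence after 30 min at room temperature; increased signal marks AhR activation.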

[11] = target: Peroxisome proliferator-activated receptor alpha (Homo sapiens) (UniProt Q07869); assay: qHTS assay for small molecule agonists of the peroxisome proliferator-activated receptor alpha (PPARalpha) signaling pathway (AID 651778); settings: PathHunter PPARalpha complementation, chemiluminescence, 6 h; stronger effect = higher value; note: % of control where 0% means no effect
In short: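 Cells plated at 2,000/well and held overnight at 37 C, 5% CO2, then compound added by pin tool for 6 hr; after PathHunter detection reagent and 60 min at room temperature, chemiluminescence from enzyme complementation was read.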

[12] = target: Nuclear receptor ROR-gamma (Homo sapiens) (UniProt P51449); assay: qHTS assay for small molecule antagonists of the retinoid-related orphan receptor gamma (ROR-gamma) signaling pathway (AID 651802);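 note: luciferase reporter luminescence driven by ROR response element; series mostly up to about 92 µM; % is set by controls: 0 for no effect and ±100 for the full control effect; nearly all actives have a fitted effect of over 60% in size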
In short: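 CHO, TET-inducible ROR + RORE-LUC reporter, 1536-well qHTS. Compound pinned, doxycycline added, 16hr 37C/5% CO2. ONE-Glo, 30 min RT, luminescence; signal drop scored as antagonism.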

[13] = qHTS assay for small molecule agonists of the antioxidant response element (ARE) signaling pathway measured by Nrf2-dependant transcriptional activity (AID 720636; active = well fitted curve in the direction sought with a large enough effect in the repeat runs; an effect the other way counts as inactive or inconclusive; note: % of control where 0% means no effect)
In short: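 ARE-luc HepG2 cells carrying an Nrf2-responsive luciferase reporter, in medium with 1% dialyzed FBS, exposed to compound for 16 hr at 37 C, 5% CO2. Luminescence read 30 min after ONE-Glo addition.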

[14] = qHTS assay for small molecule antagonists of the retinoid-related orphan receptor gamma (ROR-gamma) signaling pathway - cell viability counter screen (AID 720652; active = well fitted curve in the direction sought with a large enough effect in the repeat runs; an effect the other way counts as inactive or inconclusive;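 note: series mostly up to about 92 µM; compound exposure lasted 16 hr before ATP read; % is set by controls: 0 for no effect and ±100 for the full control effect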)
In short: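 Luminescence from CellTiter-Glo after 30 min at room temperature reported cellular ATP as the cytotoxicity measure. Cells were the CHO reporter line with doxycycline-induced ROR-gamma expression, exposed to compound for 16 hr at 37 C.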

[15] = qHTS assay for small molecule agonists of the antioxidant response element (ARE) signaling pathway measured by Nrf2-dependant transcriptional activity - cell viability counter screen (AID 720653; active = well fitted curve in the direction sought with a large enough effect in the repeat runs; an effect the other way counts as inactive or inconclusive; note: % is set by controls: 0 for no effect and ±100 for the full control effect); settings: ARE-bla HepG2 viability, CellTiter-Glo ATP luminescence, 16 h; stronger effect = lower value
In short: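 ARE-bla HepG2 cells (2,000/well) rested 5 hrs at 37C/5% CO2, then exposed to compounds in DMSO for 16 hrs. Viability was read in the same wells as intracellular ATP by luminescence, 30 min at room temperature after reagent addition.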

[16] = qHTS assay for cell viability of HEK293 cells (AID 743288); settings: ATP luminescence (CellTiter-Glo), 18 h; max response: stronger effect = lower value; note: % is set by controls: 0 for no effect and ±100 for the full control effect; nearly all actives have a fitted effect of over 50% in size
In short: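 The Tox21 protocol used parental HEK293 cells treated for 18 h at 37 C with compounds delivered by pintool; ATP-coupled luminescence after 30 min at room temperature gave viability.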

[17] = qHTS assay for cell viability of the p53RE-bla HCT-116 cell line (AID 743292); note: potency is the fitted concentration of half-maximal effect; nearly all actives have a fitted effect of over 55% in size
In short: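 CellSensor p53RE-bla HCT-116 cells (4,000/well) pre-incubated 5 h at 37 C, then exposed to compounds in DMSO for 16 h at 37 C. Viability read as ATP content by CellTiter-Glo luminescence after 30 min at room temperature.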

[18] = target: Rap guanine nucleotide exchange factor 3 (Homo sapiens) (UniProt O95398); assay: Confirmatory qHTS for agonist of cAMP-regulated guanine nucleotide exchange factor 3 (EPAC1) (AID 1645881);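 note: EPAC1 catalysed release of BODIPY-GDP from Rap1B seen as fluorescence loss; 100% = effect of cAMP agonist control; nearly all actives have a fitted effect of over 75% in size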
[19] = target: Rap guanine nucleotide exchange factor 4 (Homo sapiens) (UniProt Q8WZA2); assay: Confirmatory qHTS for agonist of cAMP-regulated guanine nucleotide exchange factor 4 (EPAC2) (AID 1645884);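 note: nucleotide exchange releases bodipy-GDP from Rap1 and this lowers its fluorescence; % is set by controls: 0 for no effect and ±100 for the full control effect; nearly all actives have a fitted effect of over 65% in size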
[20] = target: Rap guanine nucleotide exchange factor 4 (Homo sapiens) (UniProt Q8WZA2); assay: Confirmatory qHTS for antagonist of cAMP-regulated guanine nucleotide exchange factor 4 (EPAC2) (AID 1645885); note: potency is the fitted concentration of half-maximal effect; nearly all actives have a fitted effect of over 25% in size
[21] = target: Rap guanine nucleotide exchange factor 3 (Homo sapiens) (UniProt O95398); assay: Counterscreen qHTS for antagonist of cAMP-regulated guanine nucleotide exchange factor 3 (EPAC1) (AID 1645888);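 note: fluorescence loss as bound BODIPY-GDP is released from Rap1B; % of control where 0% means no effect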
In short: (§2)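 Measured: fluorescence of BODIPY-GDP bound to Rap1B, which falls as exchange proceeds. Conditions include 50 uM competing GDP, 5 and 30 min reads, and a later cAMP challenge for antagonist detection.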

[22] = target: Rap guanine nucleotide exchange factor 3 (Homo sapiens) (UniProt O95398); assay: Counterscreen qHTS for agonist of cAMP-regulated guanine nucleotide exchange factor 3 (EPAC1) (AID 1645889); note: % of control where 0% means no effect; nearly all actives have a fitted effect of over 40% in size
In short: as §2

[23] = target: Nuclear receptor subfamily 1 group I member 2 (Rattus norvegicus) (UniProt Q9R1A7); assay: qHTS assay for small molecule activators of the rat pregnane X receptor (rPXR) signaling pathway (AID 651751; call rule not given here; note: 0% is about no effect); settings: rPXR reporter cells, luciferase (One-Glo), 24 h
[24] = qHTS assay for small molecule activators of the human pregnane X receptor (PXR) signaling pathway (AID 720659; call rule not given here; note: 0% is about no effect)

Sequence of Thyroid hormone receptor beta (Homo sapiens) (P10828 whole entry, looked up): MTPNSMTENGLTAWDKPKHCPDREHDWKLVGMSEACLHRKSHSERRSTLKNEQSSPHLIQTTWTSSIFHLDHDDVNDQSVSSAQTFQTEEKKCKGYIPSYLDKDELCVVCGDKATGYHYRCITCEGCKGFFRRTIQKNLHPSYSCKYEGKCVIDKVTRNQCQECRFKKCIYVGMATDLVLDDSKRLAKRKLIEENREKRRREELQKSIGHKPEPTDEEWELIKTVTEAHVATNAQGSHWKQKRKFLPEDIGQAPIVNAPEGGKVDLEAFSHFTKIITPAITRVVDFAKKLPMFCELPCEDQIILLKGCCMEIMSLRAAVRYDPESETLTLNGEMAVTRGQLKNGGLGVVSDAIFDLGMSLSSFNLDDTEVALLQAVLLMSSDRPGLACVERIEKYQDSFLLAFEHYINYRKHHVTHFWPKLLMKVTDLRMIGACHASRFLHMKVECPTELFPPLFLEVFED
Sequence of Peroxisome proliferator-activated receptor alpha (Homo sapiens) (Q07869 whole entry, looked up): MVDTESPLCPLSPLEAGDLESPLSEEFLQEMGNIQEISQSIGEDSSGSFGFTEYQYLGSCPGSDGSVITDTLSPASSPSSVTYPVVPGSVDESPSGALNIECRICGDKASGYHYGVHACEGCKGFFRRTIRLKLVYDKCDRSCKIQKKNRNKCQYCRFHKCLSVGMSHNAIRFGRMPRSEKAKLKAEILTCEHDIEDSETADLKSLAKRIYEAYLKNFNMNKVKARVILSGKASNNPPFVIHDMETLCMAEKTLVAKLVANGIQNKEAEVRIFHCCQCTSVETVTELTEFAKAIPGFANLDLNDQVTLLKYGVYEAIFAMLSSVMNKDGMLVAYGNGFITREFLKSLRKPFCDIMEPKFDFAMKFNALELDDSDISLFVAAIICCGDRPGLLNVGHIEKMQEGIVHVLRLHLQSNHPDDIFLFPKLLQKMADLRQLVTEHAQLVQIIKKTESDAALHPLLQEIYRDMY
Sequence of Rap guanine nucleotide exchange factor 4 (Homo sapiens) (Q8WZA2 whole entry, looked up): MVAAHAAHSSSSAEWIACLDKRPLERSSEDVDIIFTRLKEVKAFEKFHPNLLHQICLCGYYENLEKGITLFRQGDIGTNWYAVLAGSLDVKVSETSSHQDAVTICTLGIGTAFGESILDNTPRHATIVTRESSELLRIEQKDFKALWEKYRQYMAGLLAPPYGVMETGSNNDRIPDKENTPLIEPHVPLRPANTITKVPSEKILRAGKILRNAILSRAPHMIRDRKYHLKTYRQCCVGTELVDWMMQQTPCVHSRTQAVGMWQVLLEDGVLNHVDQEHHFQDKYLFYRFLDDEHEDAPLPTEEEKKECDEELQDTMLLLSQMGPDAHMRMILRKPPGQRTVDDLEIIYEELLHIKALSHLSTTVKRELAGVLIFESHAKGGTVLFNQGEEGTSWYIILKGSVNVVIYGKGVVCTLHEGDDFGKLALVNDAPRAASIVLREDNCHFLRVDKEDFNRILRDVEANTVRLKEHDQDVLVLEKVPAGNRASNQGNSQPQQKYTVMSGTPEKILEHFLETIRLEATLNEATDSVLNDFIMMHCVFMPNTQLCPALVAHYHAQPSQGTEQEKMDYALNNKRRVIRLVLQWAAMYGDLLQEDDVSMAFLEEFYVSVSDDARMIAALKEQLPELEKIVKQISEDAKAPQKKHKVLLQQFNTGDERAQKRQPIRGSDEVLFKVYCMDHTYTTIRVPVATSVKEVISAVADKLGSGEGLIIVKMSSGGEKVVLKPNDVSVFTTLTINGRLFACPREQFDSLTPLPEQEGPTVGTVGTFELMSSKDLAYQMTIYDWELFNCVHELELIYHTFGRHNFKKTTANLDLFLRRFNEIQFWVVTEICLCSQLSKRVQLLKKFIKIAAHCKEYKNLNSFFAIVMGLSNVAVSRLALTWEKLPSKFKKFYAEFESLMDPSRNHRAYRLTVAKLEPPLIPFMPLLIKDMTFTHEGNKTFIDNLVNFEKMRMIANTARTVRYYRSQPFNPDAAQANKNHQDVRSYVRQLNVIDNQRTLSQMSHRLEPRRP
Sequence of Rap guanine nucleotide exchange factor 3 (Homo sapiens) (O95398 whole entry, looked up): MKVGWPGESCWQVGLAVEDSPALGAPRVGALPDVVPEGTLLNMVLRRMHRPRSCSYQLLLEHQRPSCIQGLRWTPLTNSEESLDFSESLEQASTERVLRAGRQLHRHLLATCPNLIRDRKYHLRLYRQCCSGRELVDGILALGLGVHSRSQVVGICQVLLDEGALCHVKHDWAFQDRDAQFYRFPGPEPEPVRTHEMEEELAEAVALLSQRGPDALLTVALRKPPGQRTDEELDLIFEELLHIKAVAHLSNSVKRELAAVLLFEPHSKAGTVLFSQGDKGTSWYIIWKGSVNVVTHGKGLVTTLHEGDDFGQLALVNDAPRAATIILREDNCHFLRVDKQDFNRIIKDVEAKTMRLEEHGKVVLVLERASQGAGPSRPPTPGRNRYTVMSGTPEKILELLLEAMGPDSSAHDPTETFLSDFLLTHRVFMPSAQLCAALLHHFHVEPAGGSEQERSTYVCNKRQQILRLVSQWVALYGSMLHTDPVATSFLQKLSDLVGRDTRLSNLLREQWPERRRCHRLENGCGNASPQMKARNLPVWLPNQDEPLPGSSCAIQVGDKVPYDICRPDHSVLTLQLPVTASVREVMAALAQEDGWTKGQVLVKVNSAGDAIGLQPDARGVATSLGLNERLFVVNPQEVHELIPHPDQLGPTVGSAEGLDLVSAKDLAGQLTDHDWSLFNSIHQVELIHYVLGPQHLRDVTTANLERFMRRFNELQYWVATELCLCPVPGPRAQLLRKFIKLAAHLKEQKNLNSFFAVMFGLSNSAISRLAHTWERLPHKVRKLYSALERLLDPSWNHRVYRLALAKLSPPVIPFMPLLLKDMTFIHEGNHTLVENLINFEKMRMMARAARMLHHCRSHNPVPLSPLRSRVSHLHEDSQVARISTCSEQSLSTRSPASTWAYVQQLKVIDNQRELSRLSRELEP
Sequence of Nuclear receptor subfamily 1 group I member 2 (Rattus norvegicus) (Q9R1A7 whole entry, looked up): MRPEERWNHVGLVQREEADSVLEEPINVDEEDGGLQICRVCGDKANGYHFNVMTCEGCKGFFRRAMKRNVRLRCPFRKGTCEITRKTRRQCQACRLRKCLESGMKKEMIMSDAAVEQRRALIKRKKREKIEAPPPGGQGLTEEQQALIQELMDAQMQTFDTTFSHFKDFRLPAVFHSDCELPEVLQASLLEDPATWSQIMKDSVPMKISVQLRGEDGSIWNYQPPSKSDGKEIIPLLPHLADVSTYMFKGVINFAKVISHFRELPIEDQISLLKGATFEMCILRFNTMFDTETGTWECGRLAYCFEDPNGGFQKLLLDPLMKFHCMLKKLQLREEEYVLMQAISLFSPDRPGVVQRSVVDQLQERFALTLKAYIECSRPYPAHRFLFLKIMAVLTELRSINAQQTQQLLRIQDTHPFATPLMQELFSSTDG
Sequence of Nuclear receptor ROR-gamma (Homo sapiens) (P51449 whole entry, looked up): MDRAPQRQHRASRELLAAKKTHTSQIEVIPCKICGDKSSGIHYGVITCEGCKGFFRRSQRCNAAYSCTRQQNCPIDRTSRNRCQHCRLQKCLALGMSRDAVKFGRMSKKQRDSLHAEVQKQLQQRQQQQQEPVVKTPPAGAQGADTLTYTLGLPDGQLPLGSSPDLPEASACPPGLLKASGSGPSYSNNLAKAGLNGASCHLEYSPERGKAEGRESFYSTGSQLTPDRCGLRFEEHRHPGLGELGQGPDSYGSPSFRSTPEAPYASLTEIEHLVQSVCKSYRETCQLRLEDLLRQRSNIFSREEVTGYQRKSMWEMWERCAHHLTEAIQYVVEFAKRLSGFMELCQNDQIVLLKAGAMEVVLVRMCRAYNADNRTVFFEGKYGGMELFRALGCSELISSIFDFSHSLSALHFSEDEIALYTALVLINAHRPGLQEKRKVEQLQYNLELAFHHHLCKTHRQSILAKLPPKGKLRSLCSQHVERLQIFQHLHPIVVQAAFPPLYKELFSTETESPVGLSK
Sequence of Tumor necrosis factor (Homo sapiens) (P01375 whole entry, looked up): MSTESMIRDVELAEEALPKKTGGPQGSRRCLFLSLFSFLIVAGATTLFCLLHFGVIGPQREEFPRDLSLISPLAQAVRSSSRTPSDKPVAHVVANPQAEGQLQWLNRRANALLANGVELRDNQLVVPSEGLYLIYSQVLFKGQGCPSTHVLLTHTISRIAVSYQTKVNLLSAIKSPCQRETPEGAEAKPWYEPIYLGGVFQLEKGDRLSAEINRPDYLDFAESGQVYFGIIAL
Sequence of Vitamin D3 receptor (Homo sapiens) (P11473 whole entry, looked up): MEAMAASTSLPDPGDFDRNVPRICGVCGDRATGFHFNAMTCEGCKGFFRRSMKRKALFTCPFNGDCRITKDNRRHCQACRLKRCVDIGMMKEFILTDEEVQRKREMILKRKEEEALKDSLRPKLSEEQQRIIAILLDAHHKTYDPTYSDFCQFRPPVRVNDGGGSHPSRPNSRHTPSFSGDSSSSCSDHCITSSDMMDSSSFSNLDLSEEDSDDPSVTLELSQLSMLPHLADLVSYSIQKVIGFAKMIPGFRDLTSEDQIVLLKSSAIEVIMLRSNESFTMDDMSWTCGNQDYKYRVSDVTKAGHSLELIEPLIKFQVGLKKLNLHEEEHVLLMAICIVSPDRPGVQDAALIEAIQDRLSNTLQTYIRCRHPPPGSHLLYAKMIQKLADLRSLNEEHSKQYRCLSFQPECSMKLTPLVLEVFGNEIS
Sequence of Retinoic acid receptor RXR-alpha (Homo sapiens) (P19793 whole entry, looked up): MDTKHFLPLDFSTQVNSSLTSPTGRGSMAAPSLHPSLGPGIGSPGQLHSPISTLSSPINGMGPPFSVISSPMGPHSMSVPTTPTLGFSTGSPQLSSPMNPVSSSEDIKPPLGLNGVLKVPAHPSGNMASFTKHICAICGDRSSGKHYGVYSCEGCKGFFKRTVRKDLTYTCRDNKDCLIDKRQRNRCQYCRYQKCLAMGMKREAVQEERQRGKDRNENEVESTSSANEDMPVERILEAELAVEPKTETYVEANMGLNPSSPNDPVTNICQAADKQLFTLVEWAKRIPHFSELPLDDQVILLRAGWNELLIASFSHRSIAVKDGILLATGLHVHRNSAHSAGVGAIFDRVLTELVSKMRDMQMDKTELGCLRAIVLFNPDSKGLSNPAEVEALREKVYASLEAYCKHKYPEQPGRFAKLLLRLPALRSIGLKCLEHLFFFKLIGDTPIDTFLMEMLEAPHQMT

Clc1cc(Cl)c(-c2cc(Cl)c(Cl)cc2Cl)cc1Cl
inactive: outcome [1] | outcome [2] | max response [4] 12.5% | activity change % (negative = inhibition) [5] -3% and 18.9% | Potency [6] | Potency [7] | Potency [8] | outcome [9] | activation [10] -0.0322% and 0.521% | max response [11] -1.16% and 9.79% | Potency [12] | outcome [13] | Potency [14] | max response [15] -2.79% and -2.97% | max response [16] -28.5% and -15.8% | Potency [18] | Potency [19] | outcome [21] | Potency [22] | max response [23] 2.83% and 5.76% | outcome [24]
9.9%: max response [3]
active: Potency [17] 44.7 µM | Potency [20] 4.78 µM
